Key:
Test in all cases: PBM binding z-score (relative to random genomic background probes); higher = stronger binding; sequences stand for … in GC…GCGATTGACAGCGTAGAATGAAGG
[1] = tested on: FXR:RXRa (NR concentration 270 nM, RXRa partner concentration 90 nM)
Outline: (§1)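 For binding z-scores, the reference was random background probes on custom Agilent 4×180K protein-binding microarrays. These arrays were incubated 1 h with ligand-free nuclear receptor dimers in PBS pH 7.4, 2% milk, 0.02% Triton X-100, 1 mM DTT, 0.2 mg/mL BSA and 0.4 mg/ml salmon testes DNA. Fluorescence was scanned after antibody detection of each partner (one per run) and regression-normalized.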

[2] = tested on: LXRa:RXRa (NR concentration 270 nM, RXRa partner concentration 90 nM)
Outline: as §1

[3] = tested on: LXRa homodimer (NR concentration 270 nM)
Outline: as §1

[4] = tested on: LXRb:RXRa (NR concentration 270 nM, RXRa partner concentration 90 nM)
Outline: as §1

[5] = tested on: LXRb homodimer (NR concentration 270 nM)
Outline: as §1

[6] = tested on: PPARa:RXRa (NR concentration 270 nM, RXRa partner concentration 90 nM)
Outline: as §1

[7] = tested on: PPARg:RXRa (NR concentration 180 nM, RXRa partner concentration 90 nM)
Outline: as §1

[8] = tested on: PPARg:RXRa 270nM:90nM, anti-RXR (NR concentration 270 nM, RXRa partner concentration 90 nM)
Outline: as §1

[9] = tested on: PPARg:RXRa 30nM:10nM, anti-RXR (NR concentration 30 nM, RXRa partner concentration 10 nM)
Outline: as §1

[10] = tested on: PPARg:RXRa 90nM:30nM, anti-RXR (NR concentration 90 nM, RXRa partner concentration 30 nM)
Outline: as §1

[11] = tested on: PPARg:RXRa DBDmut IVT, anti-RXR (DBD mutation: RXRa K156A/R161A, NR concentration 270 nM, RXRa partner concentration 90 nM)
Outline: as §1

[12] = tested on: PPARg:RXRa IVT, anti-PPARg (NR concentration 270 nM, RXRa partner concentration 90 nM)
Outline: as §1

[13] = tested on: PPARg DBDmut:RXRa IVT, anti-PPARg (DBD mutation: PPARg1 K132A/R137A, NR concentration 270 nM, RXRa partner concentration 90 nM)
Outline: as §1

[14] = tested on: PPARg DBDmut IVT, anti-PPARg (DBD mutation: PPARg1 K132A/R137A, NR concentration 270 nM)
Outline: as §1

[15] = tested on: PPARg homodimer (NR concentration 180 nM)
Outline: as §1

[16] = tested on: PXR:RXRa (NR concentration 270 nM, RXRa partner concentration 90 nM)
Outline: as §1

[17] = tested on: PXR homodimer (NR concentration 270 nM)
Outline: as §1

[18] = tested on: RARa:RXR (NR concentration 270 nM, RXRa partner concentration 90 nM)
Outline: as §1

[19] = tested on: RARa homodimer (NR concentration 270 nM)
Outline: as §1

[20] = tested on: RARb:RXRa (NR concentration 270 nM, RXRa partner concentration 90 nM)
Outline: as §1

Sequence	PBM binding z-score [1]	PBM binding z-score [2]	PBM binding z-score [3]	PBM binding z-score [4]	PBM binding z-score [5]	PBM binding z-score [6]	PBM binding z-score [7]	PBM binding z-score [8]	PBM binding z-score [9]	PBM binding z-score [10]	PBM binding z-score [11]	PBM binding z-score [12]	PBM binding z-score [13]	PBM binding z-score [14]	PBM binding z-score [15]	PBM binding z-score [16]	PBM binding z-score [17]	PBM binding z-score [18]	PBM binding z-score [19]	PBM binding z-score [20]
CAAACTAGGTCACCGGACGGTCAAAGTCCGCATG	4.83	4.33	1.97	3.09	0.428	5.37	9.09	7.27	5.34	6.89	8.62	8.82	3.09	1.22	4.69	2.54	0.265	3.73	0.94	4.7
TCTATTCGTTGAAGGGCAACCGACGAGTCCGTTT	0.909	1.05	0.235	1.05	0.752	1.25	0.0836	2.42	3.64	3.2	2	0.764	0.959	0.28	0.703	0.999	0.546	0.933	0.583	1.56
ACAGACAGGTGAGTGAAGGTAAGTCAGCTGGACG	0.17	0.000763	-0.483	-0.528	-0.65	0.236	0.568	-0.129	-0.0839	-0.0489	0.544	0.594	-0.101	-0.745	-0.0235	-0.37	-0.45	0.0462	-0.141	0.623
CCTAGTTGGTCAAGGTCACACACGCTATAGGTAC	4.71	4.18	2.66	3.92	1.23	4.33	3.35	3.96	1.66	3.2	2.68	3.52	0.555	1.3	4.56	4.41	2.97	4.88	4.38	4.17
TCTAGCAGGCCAGAGGGTGACTCAAGAGGTACGG	-0.401	0.0114	-0.795	-0.373	-1.42	0.54	1.05	2.1	1.99	2.19	0.764	0.183	-1.35	-1.1	-0.406	-0.274	-0.839	-0.247	-1.15	0.306
CCTACCGGGCCATTCAGAGGTCATTGATCATATG	3.15	4.65	6.83	4.07	0.358	3.77	1.05	2.26	0.311	1.27	0.333	1.62	-0.171	-0.538	2.87	5.36	2.87	5.57	0.404	3.29
TCTTGTAGCTCAACAGGAGGTTAAGAAAGATCGA	-0.163	0.472	-0.218	0.222	-0.709	0.659	-0.365	0.868	2.01	1.4	0.679	-0.415	0.889	0.0315	-0.822	0.474	-0.26	0.724	-0.715	-0.0252
CAAACTAGGTCAAGGTCAAAGCCGGTTTGTGCCA	6.25	5.33	3.23	4.36	1.05	6.15	9.26	8.02	6.18	7.95	8.75	8.89	2.59	0.00542	2.93	4.89	1.4	4.84	0.855	5.2
CGTACAAGGTCAGCAGGTCAGTGAAAGCGACGTG	6.31	4.3	0.745	3.29	-0.00943	5.32	5.54	5.17	1.99	3.64	3.86	4.79	1.35	0.315	3.51	3.82	0.382	5.17	1.11	5.23
TAGCCTACGTCATTGGGCCAGTATAGTACGCATC	-0.593	-0.86	-0.485	-0.66	-0.257	-0.37	0.495	-0.589	-0.293	-0.205	-0.24	0.164	-0.121	-0.0205	-0.852	-0.757	-0.796	-0.734	-0.851	-0.413
TAGCCTAGGTCATTCGGGCCAGTATAGTGTCGGC	4.65	3.71	1.53	2.35	0.458	3.55	1.61	2.21	-0.0237	1.26	1.8	2.76	-0.115	-0.745	0.969	2.11	0.189	2.39	-0.428	3.74
CCAGACAGGTGAAAGGTAACTCAATCTGGTACGC	0.545	0.735	-0.0709	1.09	-0.161	3.43	5.5	6.13	3.94	5.99	2.13	2.83	-0.064	-0.205	1.32	1.09	0.164	2.31	0.578	1.11
CTTTACGGGTCACGAGGTTATAGCACGACGAGCG	7.21	5.4	1.34	4.38	0.444	6.35	8.06	7.02	4.31	6.25	5.55	6.46	1.86	2.29	2.93	4.96	0.279	6.19	0.513	4.81
ATCTCTTGGTAAGACTCAGTTCAGTGAAGAACGC	0.584	0.976	0.839	0.676	1.08	0.0896	-0.159	0.141	0.448	0.216	0.682	0.216	1.42	1.19	1.11	1.12	2.04	0.274	1.84	0.518
CTCGATAGGTCGTGCTCAGGTGAGTATACCAAAC	0.909	0.843	-0.342	0.951	-0.454	1.82	0.11	0.394	-0.186	-0.0239	0.241	0.78	-0.285	0.141	0.257	0.623	-0.52	1.44	-0.705	1.77
CTCGAAAGGGCGGTTGAGGTGAGTATACGGATAA	1.23	-0.197	-0.251	-0.253	-0.452	0.0374	0.00915	-0.518	-0.508	-0.301	-0.112	-0.15	0.116	0.0622	0.247	0.233	0.128	0.395	-0.275	1.08
GCGACTGGGGCATCAGCAGGTTGCCATAACTTAA	-0.664	-0.697	-0.615	-0.443	-1.37	0.348	0.434	0.229	-0.762	-0.301	3.45	2.85	0.246	-0.846	-0.258	-0.58	-0.422	-0.453	-0.648	0.207
ACTATTAGTTGACTTATGGCAACCGATACGACGC	0.061	0.293	0.179	0.682	0.995	0.117	1.04	0.488	0.748	0.352	0.0133	0.165	1.06	1.08	0.983	0.367	0.358	0.397	1.2	0.351
TCAGAAAGGTGAAGGTAACTCAGGTACGCAGTCG	1.82	2.61	0.105	1.67	-0.156	2.97	1.75	3.44	4.63	4.04	4.06	2.93	0.125	0.136	0.958	1.12	0.164	1.88	0.504	3.25
CCGACTGGGGCGTAAGGTTACCATAAGCCAGCCC	0.247	1.35	-0.338	0.704	-1.25	1.35	1.19	2.42	0.143	1.7	0.446	0.275	-1.37	-0.827	0.0631	0.213	-0.391	0.883	-0.676	1
AGTCCAAGTTCAGGACGAGGTAACGTAAAGCACG	1.19	0.849	0.0911	0.596	-0.522	1.35	0.826	0.394	0.136	0.0902	-0.641	0.15	-0.559	-0.0596	0.572	1.93	0.749	1.34	-0.0097	2.56
AGCTCTAGGTAACCAAGTTCAGTGAATGCCGAAC	-0.0702	0.208	0.46	0.265	-0.228	0.481	0.22	0.513	-0.0768	-0.252	3.96	2.07	-0.276	-0.0149	0.421	1.53	1.74	0.198	-0.119	0.793
TCTTGTAGATCAACAGGAGGTGAAGAAAGATCGA	0.155	0.134	-0.343	0.298	-0.585	0.798	-0.0204	1.4	2.7	2.04	1.56	1.14	-0.0745	1.41	-0.39	0.179	-0.438	0.154	-0.0996	0.194
TCATATAGGTAATACAGGTGAAAGTGGGCATCTA	1.4	1.27	0.56	1.21	0.302	2.33	2.41	3.18	4.26	3.72	4.07	3.76	0.893	1.47	1.79	1.02	0.455	1.35	1.57	0.826
AGAATGAGGTTATACGTAAATCAGGGAAGAAAGT	2.3	1.9	0.21	1.77	0.0752	3.24	2.5	2.79	0.991	2.07	3.33	2.28	0.904	1.57	0.789	1.18	0.834	1.77	0.337	1.59
CCAGACAGGTGAGGAGGTAACTCAGCCTCGATTA	-0.0226	0.276	0.253	0.35	-0.29	0.831	0.403	0.546	-0.128	0.0478	0.968	0.86	-0.637	-0.654	0.632	0.016	0.482	0.341	0.613	0.524
TCTATTAGTTGATTAGGGTAACCGAAACAGCGGA	0.555	0.884	0.302	1.09	0.799	1.01	0.052	1.86	3.73	2.87	2.12	1.19	1.29	1.26	0.518	0.646	0.346	0.855	1.41	0.609
CCTACTGGGCCAAAAAGGTCCTTGATGCCGATAA	-0.386	-0.565	-0.584	-0.39	-0.811	0.631	0.195	0.889	-0.0812	0.211	3.01	2.44	-0.992	-1.33	-0.196	-0.29	-0.721	-0.161	-0.376	0.177
